Test results taken from PubChem BioAssay AID588344 (National Center for Advancing Translational Sciences (NCATS), 2011).
The list shows a part of the results. Inconclusive results are not listed. Calls of active or inactive are those of the source. Calls follow the shape of the dose curve; as a rule, active = well fitted inhibition curve with a large enough effect; inconclusive = small, poorly fitted or top-dose-only effect; inactive = flat fitted curve, though single readings scatter.

These compounds were tested against Histone-lysine N-methyltransferase EHMT2 (Homo sapiens) (UniProt Q96KQ7) (assay: qHTS Assay for Inhibitors of Histone Lysine Methyltransferase G9a: Hit Confirmation). Details: G9a H3K9 monomethylation, AlphaScreen, 2 h.
Chain of Histone-lysine N-methyltransferase EHMT2 (Homo sapiens) (Q96KQ7 913-1193 limits assumed): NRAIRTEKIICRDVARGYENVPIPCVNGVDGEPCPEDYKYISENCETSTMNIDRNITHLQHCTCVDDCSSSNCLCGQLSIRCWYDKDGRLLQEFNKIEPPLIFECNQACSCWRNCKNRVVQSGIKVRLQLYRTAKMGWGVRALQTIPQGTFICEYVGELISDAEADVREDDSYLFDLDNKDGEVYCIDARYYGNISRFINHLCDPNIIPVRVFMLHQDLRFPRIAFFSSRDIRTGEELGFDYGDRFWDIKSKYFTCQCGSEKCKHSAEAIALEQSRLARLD
Excerpt: Methylated lysines, on the N-terminal tails of histone proteins serve as epigenetic markers to recruit factors that can then modify local chromatin structure to lead to functional consequences. G9a and other members of the SUV39 family of the SET domain-containing superfamily of histone lysine methyltransferases (HMT) have been identified to specifically methylate Lys9 of histone H3 (H3K9). G9a catalyzes the mono- and di-methylation of H3K9 in mammalian euchromatic regions, where the resulting H3K9me2 is indicative of transcriptional repression. […] The inhibition of G9a will result in transcriptional activation and work synergistically with DNA methyltransferase and histone deacetylase inhibitors, to kill cancer cells. This qHTS assay for identification of G9a inhibitors is a chemiluminescence based AlphaScreen (PerkinElmer). Methylation of biotinylated-histone peptide is measured through specific antibody-based detection, in conjunction with streptavidin-coated donor and anti-IgG antibody-coated acceptor beads. The method is particularly well suited for detection of inhibitors acting by the desired histone peptide competitive mechanism and is applicable to testing other HMTs. Although AlphaScreen has significant advantages with its utility in a variety of epigenetic target assays, the primary screening data provided in this deposition should be used with caution due to the prevalence of screening artifacts. An AlphaScreen counterscreen is highly recommended to be run against any putative actives to eliminate non specific artifacts. Alternatively, one can use other AlphaScreen assays in PubChem to filter out promiscuous hits. Quinn et al. A chemiluminescence-based method for identification of histone lysine methyltransferase inhibitors. Mol Biosyst 6(5): 782-8. 2010. PMID: 20567762 [2] Baell,Holloway. New substructure filters for removal of pan assay interference compounds (PAINS) from screening libraries and for their exclusion in bioassays. J Med Chem. 53(7):2719-40. 2010. PMID: 20131845 NIH Chemical Genomics Center [NCGC] NIH Molecular Libraries Probe Production Network [MLPCN] MLPCN Grant: MH084681-02 Assay Submitter (PI): Structural Genomic Consortium - Toronto, Peter Brown
To each well, 2 uL of HMT enzyme (final 20 nM) will be added using a nanoliter dispenser. The G9a- and GLP-inhibitor BIX-01294 will be used as an intraplate control, with a 16-point titration in duplicate. A Kalypsys pin-tool will be employed to transfer 23 nL of library compound solution in DMSO to each well. Following a 15 min incubation of enzyme with compounds at room temperature, 1 uL mixture of b-H3K9 peptide substrate (final 500 nM) and SAM cofactor (final 20 uM) will be added. Reactions are allowed to proceed at room temperature for 2 hours. Methylated b-H3K9 peptide product is detected with 0.5 ug/mL rabbit polyclonal anti-monomethyl histone H3K9 antibody (Abcam Inc., Cambridge, MA) and 20 ug/mL each streptavidin-coated donor and anti-rabbit IgG acceptor AlphaScreen beads. Antibody and beads will be added in a 1 uL dispense, for a final volume of 4 uL, and plates will be incubated protected from the light for 10 min at room temperature. Microplates will then be read on an EnVision multilabel plate reader using the 1,536 plate HTS AlphaScreen aperture (excitation time 80 ms, measurement time 240 ms).
Also: nearly all actives have a fitted effect of over 65% in size.
Potency is read from the fitted curve at half-maximal effect.

Potency, active:
CCCCNC(=O)CSc1nc2ccc(NC(=O)CSc3nnc(N)s3)cc2s1 1.42 µM
CC(NC(=O)c1ccco1)C(=O)Nc1nc(-c2ccccn2)cs1 (stereo unspecified) 7.96 µM
COCCCNCC(=O)Nc1sc(C)c(C)c1C(=O)OC 31.6 µM
CCOC(=O)c1ccc(-n2c(CCC(=O)O)ccc2-c2ccccc2)cc1 31.6 µM
CCn1c(SCC(=O)Nc2cccc(F)c2)nnc1-c1cc2cc(Br)ccc2o1 5.01 µM
CCc1ccc(NC2Nc3cc(C)nn3S2)cc1 (stereo unspecified) 1.78 µM
c1ccc(-c2nnc3n2NC(c2ccc4c(c2)OCO4)S3)cc1 (stereo unspecified) 0.178 µM
CCOC(=O)N1CCc2c(sc(NCc3cccc(F)c3)c2C(=O)Nc2ccccc2OCC)C1 4.57 µM
CCOC(=O)c1ccc(NC(=O)CSc2ncccn2)cc1 0.632 µM
CCOC(=O)N1CCN(C(c2cccnc2)c2ccc3cccnc3c2O)CC1 (stereo unspecified) 0.159 µM
Cc1ccc(-c2cnc(NCc3ccc(C(C)C)cc3)n2C)cc1 31.6 µM
Cc1ccccc1C(=O)Nc1ccc(N2CCCCCC2)cc1 2.83 µM
CCOc1ccc(NC(=O)c2c(NC(=O)Cc3ccccc3)sc3c2CCCCC3)cc1 4.57 µM
CCc1ccc(Nc2ncc3c(n2)CC(c2ccco2)CC3=O)cc1 (stereo unspecified) 31.6 µM
CCOc1ccc(NC(=O)c2c(NC(=O)Cc3ccccc3)sc3c2CCC(C)C3)cc1 (stereo unspecified) 2.57 µM
CCOC(=O)c1c(NC(=O)COc2cc(C)ccc2C(C)C)sc(C)c1C 5.64 µM
